PubChem BioAssay
Activity calls are given as the source filed them.

Key:
[1] = optical density shifts of acrAB sulA E. coli – strain DRC41, OD650, 48 h, E. coli filamentation inducer project, primary screen (AID 1152); settings: higher = more signal, called active from +8 up or from −8 down;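 also: E. coli MC1000 strain DRC41 lacking acrAB efflux pump and sulA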
[2] = probe aLefty1 binding on compound microarray – biochemical, small-molecule microarray, 635/667 nm fluorescence, primary screen (AID 1153); settings: higher = more signal;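 also: score merges spot fluorescence with signal-to-noise ratio from the scanned slide images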
[3] = plasmodial surface anion channel blockers, osmotic lysis – cell-based, P. falciparum Indochina, OD700, 1 h, primary screen (AID 1154); settings: P. falciparum Indochina infected RBC osmotic lysis, higher = more signal, called active from +8 up or from −8 down
[4] = plasmodial surface anion channel blockers, osmotic lysis – cell-based, P. falciparum Indochina, OD700, 2 h, primary screen (AID 1155);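 also: lysis reports solute entry through the parasite surface anion channel PSAC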; settings: P. falciparum Indochina infected erythrocytes, higher = more signal, called active from +8 up or from −8 down
[5] = changes in parasitized red cell lysis, either direction – P. falciparum Indochina, OD700, 3 h, PSAC antagonist project, primary screen (AID 1156); settings: P. falciparum-infected erythrocytes, osmotic lysis, higher = more signal, called active from +8 up or from −8 down
[6] = plasmodial surface anion channel blockers, osmotic lysis – cell-based, P. falciparum Indochina, OD700, 18 h, primary screen (AID 1157); settings: P. falciparum Indochina infected erythrocytes, osmotic lysis OD700, 18 h; higher = more signal, called active from +8 up or from −8 down
[7] = S6 kinase pathway phospho-S6 level changes – cell-based, A549, cytoblot, luminescence, serum-stimulated, primary screen (AID 1158); settings: 5 h, higher = more signal;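 also: serum-stimulated A549 lung adenocarcinoma cells; signal is phosphorylated S6 detected by cytoblot immunostaining with HRP secondary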
[8] = molecular target: NADPH oxidase 2 (Homo sapiens) (UniProt P04839); experiment: compounds shifting NOX2 Amplex Red fluorescence – cell-based, HEK293-NOX2, PMA-stimulated, NOX inhibitor project, primary screen (AID 1159); settings: 45 min, higher = more signal, called active from +8 up or from −8 down; also: test concentration not given here
[9] = molecular target: NADPH oxidase 4 (Homo sapiens) (UniProt Q9NPH5); experiment: compounds shifting NOX4 Amplex Red fluorescence – cell-based, HEK293-NOX4, tetracycline-induced, NOX inhibitor project, primary screen (AID 1160); settings: HEK293-NOX4, Amplex Red H2O2 fluorescence, 45 min; higher = more signal, called active from +8 up or from −8 down
[10] = molecular target: NADPH oxidase 5 (Homo sapiens) (UniProt Q96PH1); experiment: compounds shifting NOX5 Amplex Red fluorescence – cell-based, HEK293-NOX5, NOX inhibitor project, primary screen (AID 1161); settings: HEK293-NOX5, ionomycin, 45 min, higher = more signal
NADPH oxidase 5 (Homo sapiens), sequence (Q96PH1 whole entry, looked up): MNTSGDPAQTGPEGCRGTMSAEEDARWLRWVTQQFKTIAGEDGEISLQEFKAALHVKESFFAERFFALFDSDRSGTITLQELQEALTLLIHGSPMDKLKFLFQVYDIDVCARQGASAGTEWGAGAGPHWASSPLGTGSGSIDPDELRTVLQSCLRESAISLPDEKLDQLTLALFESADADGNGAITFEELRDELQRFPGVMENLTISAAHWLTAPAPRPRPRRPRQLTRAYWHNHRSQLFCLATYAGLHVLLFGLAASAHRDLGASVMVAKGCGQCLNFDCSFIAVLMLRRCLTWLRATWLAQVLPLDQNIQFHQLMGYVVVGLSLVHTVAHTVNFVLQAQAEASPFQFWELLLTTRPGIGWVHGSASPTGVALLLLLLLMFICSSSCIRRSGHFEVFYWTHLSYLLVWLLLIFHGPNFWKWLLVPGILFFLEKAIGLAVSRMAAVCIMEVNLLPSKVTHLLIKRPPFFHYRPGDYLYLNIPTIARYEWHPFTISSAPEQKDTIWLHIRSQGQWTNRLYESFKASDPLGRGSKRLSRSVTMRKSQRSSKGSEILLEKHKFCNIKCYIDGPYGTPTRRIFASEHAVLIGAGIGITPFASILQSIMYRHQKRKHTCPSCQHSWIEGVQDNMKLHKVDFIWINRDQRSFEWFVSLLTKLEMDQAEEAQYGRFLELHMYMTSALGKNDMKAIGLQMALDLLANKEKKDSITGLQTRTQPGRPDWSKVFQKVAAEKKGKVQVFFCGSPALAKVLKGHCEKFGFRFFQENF

NADPH oxidase 2 (Homo sapiens), sequence (P04839 whole entry, looked up): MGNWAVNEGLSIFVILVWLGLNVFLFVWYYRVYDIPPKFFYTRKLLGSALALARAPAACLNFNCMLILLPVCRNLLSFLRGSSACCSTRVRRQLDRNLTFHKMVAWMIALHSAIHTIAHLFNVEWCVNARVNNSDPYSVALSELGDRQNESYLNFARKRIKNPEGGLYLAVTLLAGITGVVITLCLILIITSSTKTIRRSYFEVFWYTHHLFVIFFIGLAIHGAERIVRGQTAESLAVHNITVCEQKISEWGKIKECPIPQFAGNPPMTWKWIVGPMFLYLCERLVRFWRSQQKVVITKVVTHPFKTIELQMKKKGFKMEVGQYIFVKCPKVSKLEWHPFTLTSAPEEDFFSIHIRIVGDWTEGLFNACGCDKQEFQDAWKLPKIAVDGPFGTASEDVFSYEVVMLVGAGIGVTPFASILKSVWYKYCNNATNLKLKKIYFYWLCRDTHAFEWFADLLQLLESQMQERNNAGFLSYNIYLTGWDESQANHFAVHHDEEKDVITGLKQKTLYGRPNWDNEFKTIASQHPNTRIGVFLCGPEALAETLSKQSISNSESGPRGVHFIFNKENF
NADPH oxidase 4 (Homo sapiens), sequence (Q9NPH5 whole entry, looked up): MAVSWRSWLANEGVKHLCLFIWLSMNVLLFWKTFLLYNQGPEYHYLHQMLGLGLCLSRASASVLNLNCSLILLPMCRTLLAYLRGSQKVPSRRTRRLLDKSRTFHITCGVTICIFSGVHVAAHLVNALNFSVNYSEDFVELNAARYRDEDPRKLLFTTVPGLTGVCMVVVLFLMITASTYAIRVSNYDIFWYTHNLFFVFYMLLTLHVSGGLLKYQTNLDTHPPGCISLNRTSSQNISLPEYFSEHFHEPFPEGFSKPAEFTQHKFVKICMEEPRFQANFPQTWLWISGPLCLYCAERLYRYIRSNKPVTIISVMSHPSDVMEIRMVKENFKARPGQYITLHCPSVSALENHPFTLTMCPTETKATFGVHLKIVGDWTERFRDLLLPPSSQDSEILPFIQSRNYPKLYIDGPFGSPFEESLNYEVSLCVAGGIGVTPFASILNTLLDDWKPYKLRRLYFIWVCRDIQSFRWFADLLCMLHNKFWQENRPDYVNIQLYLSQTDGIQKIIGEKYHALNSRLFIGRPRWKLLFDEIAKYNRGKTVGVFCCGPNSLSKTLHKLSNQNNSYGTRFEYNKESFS

SMILES | z-score [1] | composite z-score [2] | z-score [3] | z-score [4] | z-score [5] | z-score [6] | z-score [7] | z-score [8] | z-score [9] | z-score [10]
C=CCC(OC(C)=O)[C@@H]1[C@@H](N(Cc2ccc(-c3ccccc3)cc2)C(=O)Cc2ccc(F)cc2)c2cc(OCCCO)ccc2N1C(=O)c1ccc2ccccc2n1 (stereo not given in full) | 1.51 (inactive) | 0.22 | 0.879 (inactive) | 1.19 (inactive) | -0.385 (inactive) | 0.505 (inactive) | 0.374 | -0.632 (inactive) | 0.631 (inactive) | 1.95
O=C(OCCF)C1=CCC(c2cccc(Cl)c2)O1 (stereo not given) | 0.562 (inactive) | -0.378 | 16.4 (active) | 0.0666 (inactive) | -0.628 (inactive) | -1.21 (inactive) | 0.543 | -0.0482 (inactive) | 0.842 (inactive) | 0.382
C=CCC(OC(C)=O)[C@@H]1[C@@H](N(Cc2cccc3ccccc23)C(=O)c2cccc3ccccc23)c2cc(OCCCO)ccc2N1C(=O)c1ccc2ccccc2n1 (stereo not given in full) | -0.773 (inactive) | 0.0622 | 1.1 (inactive) | 0.613 (inactive) | -0.249 (inactive) | 0.532 (inactive) | 0.443 | -0.62 (inactive) | -0.419 (inactive) | -2.42
O=C1OCCC=C[C@H]2OC34C=CCN(Cc5ccccc5)C(=O)[C@H]3N(CCCCCCO)C(=O)[C@@H]4C12 (stereo not given in full) | 1.12 (inactive) | -0.0831 | 0.944 (inactive) | 0.396 (inactive) | 0.884 (inactive) | 0.43 (inactive) | 1.2 | 1.11 (inactive) | 0.0473 (inactive) | 1.97
C=CCNC(=O)[C@@H]1[C@H]2C(=O)O[C@H](c3ccccc3)[C@H](c3ccccc3)N2[C@H](c2ccccc2OCCO)[C@@]12C(=O)Nc1ccc(C#CC3=CCCCC3)cc12 | 1.51 (inactive) | 0.454 | 1.78 (inactive) | -0.144 (inactive) | -0.458 (inactive) | 0.0442 (inactive) | 2.36 | 0.646 (inactive) | -1.35 (inactive) | -4.4
COC(=O)C(CC#Cc1ccc2c(c1)[C@]1(C(=O)N2)[C@H](C(=O)NC[C@H](O)c2ccccc2)[C@H]2C(=O)O[C@H](c3ccccc3)[C@H](c3ccccc3)N2[C@@H]1c1ccc(OCCO)cc1)C(=O)OC | -0.658 (inactive) | 1.78 | 5.95 (inactive) | 2.11 (inactive) | 0.0313 (inactive) | 1.1 (inactive) | 0.161 | 1.39 (inactive) | 0.865 (inactive) | 1.41
CCCNC(=O)[C@@H]1c2ccccc2C(=O)N(Cc2ccccc2)[C@H]1c1ccc(CO)cc1 | -0.731 (inactive) | -0.0508 | 1.36 (inactive) | -0.325 (inactive) | 1.41 (inactive) | 0.0842 (inactive) | 0.0533 | -0.802 (inactive) | -1.63 (inactive) | -2.53
CCC[C@@H]1C=C(C(=O)O)[C@H](c2ccc(C)cc2)N1S(=O)(=O)c1ccc(C)cc1 | -0.75 (inactive) | 0.114 | 0.0822 (inactive) | 0.932 (inactive) | -0.246 (inactive) | 1.03 (inactive) | -0.476 | 0.769 (inactive) | -0.741 (inactive) | 0.101
CCC(CC)C(O)C1C=CC2C(=O)N(c3ccccc3)C(=O)C2N1Nc1ccc(C#N)cc1 (stereo not given) | -0.35 (inactive) | 0.675 | 15.4 (active) | 2.91 (inactive) | 3.47 (inactive) | 1.51 (inactive) | -1.11 | -1.49 (inactive) | -3.45 (inactive) | -3.2
O=C/C=C/c1ccc2c(c1)OCO2 | 0.586 (inactive) | -0.205 | -0.448 (inactive) | -1.11 (inactive) | 0.321 (inactive) | -2.47 (inactive) | 1.25 | -0.41 (inactive) | -0.502 (inactive) | 0.961
COc1ccc([Si](C)(C)[C@H]2[C@H](CCn3cc(CCO)nn3)O[C@@]3(C(=O)N(Cc4ccc(N5CCOC5=O)cc4)c4ccccc43)[C@@H]2C)cc1 | 0.176 (inactive) | 0.308 | 33.4 (active) | 34.8 (active) | 2.62 (inactive) | 6.01 (inactive) | 0.711 | -0.564 (inactive) | 2.16 (inactive) | -0.419
O=C1c2ccccc2[C@@]2(Cc3ccccc3N(Cc3ccccc3)C2=O)[C@H](c2ccc(CO)cc2)N1C1CCCCC1 | 0.414 (inactive) | 0.0437 | -0.101 (inactive) | 0.546 (inactive) | 0.105 (inactive) | 0.327 (inactive) | 0.126 | 0.162 (inactive) | -0.143 (inactive) | -0.548
O=c1oc(-c2ccccc2)nc2cc(Br)ccc12 | 0.311 (inactive) | -0.0099 | 3.27 (inactive) | 0.635 (inactive) | -1.02 (inactive) | 0.845 (inactive) | -0.29 | 0.377 (inactive) | -0.138 (inactive) | -0.291
CC(C)Cc1ccc(CN2CC[C@@H](NS(=O)(=O)c3ccccc3)C2)cc1 | -19.2 (active) | -0.198 | 2.49 (inactive) | 0.408 (inactive) | 0.306 (inactive) | 0.574 (inactive) | 0.709 | 0.312 (inactive) | -0.907 (inactive) | -3.68
O=C(CS)NCCCCCCNC(=O)[C@H]1C[C@H]2C(=O)N3CCC[C@H]3C(=O)N2[C@H]1c1cccc(OCCO)c1 | -1.17 (inactive) | 0.105 | 5.08 (inactive) | 0.331 (inactive) | -0.645 (inactive) | 0.253 (inactive) | 0.598 | 1.25 (inactive) | 0.799 (inactive) | 0.0469
CC(C)NC(=O)[C@@]1(Cc2ccccc2I)c2ccccc2C(=O)N(Cc2ccccc2)[C@H]1c1ccc(CO)cc1 | -0.668 (inactive) | 0.018 | 4 (inactive) | 0.644 (inactive) | 1.19 (inactive) | 0.374 (inactive) | -0.0212 | 1.32 (inactive) | 1.07 (inactive) | 0.909
NC(=O)NCC#Cc1ccc2c(c1)[C@]1(C(=O)N2)[C@H](C(=O)N2CCCCCCC2)[C@H]2C(=O)O[C@H](c3ccccc3)[C@H](c3ccccc3)N2[C@@H]1c1ccc(OCCO)cc1 | -0.518 (inactive) | 1.4 | 2.66 (inactive) | 0.66 (inactive) | 0.391 (inactive) | 0.286 (inactive) | -0.378 | 1.35 (inactive) | -1.11 (inactive) | -0.67
N#Cc1ccc(NN2C(C(O)c3cccs3)C=CC3C(=O)N(c4ccccc4)C(=O)C32)cc1 (stereo not given) | -0.127 (inactive) | 0.0262 | 5.65 (inactive) | -0.131 (inactive) | 0.832 (inactive) | -0.741 (inactive) | 0.578 | -2.12 (inactive) | -5.34 (inactive) | -3.05
CC(C)NC(=O)[C@@H]1c2ccccc2C(=O)N(Cc2ccccc2)[C@H]1c1ccc(CO)cc1 | -0.355 (inactive) | 0.108 | 1.36 (inactive) | 0.573 (inactive) | 1.65 (inactive) | 0.351 (inactive) | 0.0506 | -0.767 (inactive) | 0.333 (inactive) | -1.66
[N-]=[N+]=NCc1ccccc1[C@@H]1OC(c2ccc(OCCCO)cc2)=N[C@]1(Cc1ccccc1)C(=O)N1CCCCC1 | 1.22 (inactive) | 0.33 | 21.5 (active) | 4.66 (inactive) | 1.78 (inactive) | 1.3 (inactive) | -0.205 | -0.84 (inactive) | 0.453 (inactive) | -1.26
C=C(CCCC)/C(=C/C[C@H](OC(C)=O)c1ccc(CO)o1)c1cnc2ccccc2c1 | -0.134 (inactive) | 0.0557 | 5.4 (inactive) | 0.452 (inactive) | 0.435 (inactive) | 0.136 (inactive) | 0.307 | -0.719 (inactive) | -0.447 (inactive) | -0.582
COc1ccc(C(O)C2C=CC3C(=O)N(c4ccccc4)C(=O)C3N2Nc2ccc([N+](=O)[O-])cc2)cc1OCc1ccccc1 (stereo not given) | -1.64 (inactive) | 1.55 | 14.2 (active) | 2.71 (inactive) | 0.107 (inactive) | 0.926 (inactive) | -0.881 | 0.151 (inactive) | -0.18 (inactive) | -1.29
COCCOC(=O)N1C(=O)[C@@]2(c3ccccc31)[C@H](C(=O)NC[C@H](O)c1ccccc1)[C@H]1C(=O)O[C@H](c3ccccc3)[C@H](c3ccccc3)N1[C@@H]2c1ccc(OCCO)cc1 | 1.32 (inactive) | -0.496 | 3.97 (inactive) | 1.89 (inactive) | 0.968 (inactive) | 0.999 (inactive) | 0.29 | 0.463 (inactive) | 1.13 (inactive) | -0.739
Cc1cc(C)cc(N2C(=O)CS(=O)(=O)C2c2cccc([N+](=O)[O-])c2)c1 (stereo not given) | 0.469 (inactive) | 1.33 | 0.548 (inactive) | -0.385 (inactive) | 0.809 (inactive) | -1.48 (inactive) | 1.48 | 0.316 (inactive) | 0.227 (inactive) | 1.63
CC(C)C[C@@H]1NC(=O)[C@H]2C[C@@H](C(=O)NCCCCCNC(=O)CS)[C@@H](c3cccc(OCCO)c3)N2C1=O | -0.586 (inactive) | -0.0511 | 2.59 (inactive) | 0.505 (inactive) | -0.47 (inactive) | 0.327 (inactive) | -0.592 | 2.16 (inactive) | 1.21 (inactive) | 0.93
